Results reported in PubChem BioAssay (NCATS).
Inconclusive results are not listed. A call without a number means that no potency is given here. Calls of active or inactive are those of the source. Unless noted, calls follow the shape of the dose curve; as a rule, active = well fitted curve in the direction sought with a large enough effect; inconclusive = small, poorly fitted or top-dose-only effect, or another doubt; inactive = no such curve, though single readings can be large; an effect the other way counts as inactive or inconclusive.

Columns and labels:
[1] = NCATS anti-infectives library activity on HEK293 viability as a counter-qHTS vs the C. elegans viability qHTS (AID 1745854); settings: HEK293 viability counter-screen; series mostly up to 41.8 µM;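 also: HEK293 cells exposed to compounds for 24 hr before the viability read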; also: potency is read from the fitted curve at half-maximal effect
In short: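 Compounds were acoustically plated (several concentrations, 1:5, final up to 41.7 uM), then 1500 HEK293 cells added per well and incubated 24 hr at 37C, 5% CO2. CellTiter-Glo was added and luminescence read after 10 min.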

[2] = Viability counterscreen for antagonist of constitutive androstane receptor (CAR) against the NCATS DSHEA and TCM libraries (AID 1794837); settings: CAR reporter cell line viability counterscreen, qHTS; series mostly up to 22 µM;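 also: compound exposure lasted 24 h before viability reading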
In short: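 HepG2-CYP2B6-hCAR cells (2,500/well) were allowed to attach for 5 h, then exposed to compounds with 48 uM CITCO for 24 h at 37C. Viability was read by CellTiter-Fluor fluorescence after 1 h.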

[3] = Viability counterscreen for agonist of constitutive androstane receptor (CAR) against the NCATS DSHEA and TCM libraries (AID 1794838); settings: HepG2 cell viability counterscreen, CAR agonist assay, co-treated with 0.75 µM CAR antagonist; series mostly up to 40 µM
In short: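 HepG2-CYP2B6-hCAR cells (2,500/well) attached 5 h, then got compounds plus 0.75 uM PK11195 final. After 24 h at 37C, viability read by CellTiter-Fluor fluorescence (Ex/Em 405/540 nm).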

[4] = target: Nuclear receptor subfamily 1 group I member 3 (Homo sapiens) (UniProt Q14994); assay: Primary qHTS for agonist of constitutive androstane receptor (CAR) against the NCATS DSHEA and TCM libraries (AID 1794839); settings: CAR agonist reporter cells, qHTS luminescence, CAR antagonist co-added at 0.75 µM; series mostly up to 22 µM;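 also: HepG2 cells expressing human CAR with a CYP2B6 reporter plus PK11195 antagonist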
Chain of Nuclear receptor subfamily 1 group I member 3 (Homo sapiens) (Q14994 whole entry, looked up): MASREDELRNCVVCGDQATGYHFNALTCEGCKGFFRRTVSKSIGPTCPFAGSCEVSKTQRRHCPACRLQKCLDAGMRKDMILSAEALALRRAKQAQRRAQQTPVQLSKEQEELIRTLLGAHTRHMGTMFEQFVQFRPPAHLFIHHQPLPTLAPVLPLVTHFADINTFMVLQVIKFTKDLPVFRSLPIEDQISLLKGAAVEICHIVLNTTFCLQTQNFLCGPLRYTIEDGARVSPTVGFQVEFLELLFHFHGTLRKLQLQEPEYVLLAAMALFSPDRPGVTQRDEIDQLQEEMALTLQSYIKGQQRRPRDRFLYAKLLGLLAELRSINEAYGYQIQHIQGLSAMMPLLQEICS
In short: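 HepG2-CYP2B6-hCAR cells (2,500/well) were attached for 5 h, then treated for 24 h at 37 °C with compounds plus 0.75 µM PK11195. Luciferase luminescence (ONE-Glo) was read, with CellTiter-Fluor viability (Ex/Em 405/540 nm).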

[5] = HepG2 viability counterscreen (readout 2: ATP content) against the NCATS DSHEA and TCM libraries (AID 1794840); settings: ATP content luminescence; series mostly up to 15.1 µM;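 also: HepG2 cells exposed to substances for about 24 h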
In short: (§1)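 HepG2 cells (1,000 cells/well) attached ~4 h, then treated ~24 h at 37C with substances. Protease activity read by GF-AFC (25 uM final, 30 min, Ex/Em 380/510 nm); ATP content then by CellTiter-Glo luminescence.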

[6] = HepG2 viability counterscreen (readout 1: protease activity) against the NCATS DSHEA and TCM libraries (AID 1794841); settings: qHTS concentration series; series mostly up to 15.1 µM;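 also: cells exposed to compounds for about 24 h before the protease read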
In short: as §1

[7] = NCATS anti-infectives library activity on the primary C. elegans qHTS viability assay (AID 1745855; calls by dose curve; also: potency is read from the fitted curve at half-maximal effect); settings: C. elegans worm area imaging, day 7; series mostly up to 41.8 µM
In short: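 Viability read-out is GFP fluorescence of PE254-GFP-FLuc C. elegans, measured by laser cytometry (488 nm) at day 0, 3 and 7. Ten L1 worms per well were incubated 7 days at 21 °C with compounds and bacterial capsules in S medium.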

CCO[C@@H]1OC(=O)C[C@@H]1NC(=O)[C@@H]1CCCN1C(=O)[C@@H](NC(=O)c1ccc(N)c(Cl)c1)C(C)(C)C
Potency [1]: inactive

CC(C)=CCC[C@](C)(O)[C@H]1CC[C@]2(C)[C@@H]1[C@H](O)CC1[C@@]3(C)CC[C@H](O)C(C)(C)[C@@H]3[C@@H](O[C@@H]3O[C@H](CO)[C@@H](O)[C@H](O)[C@H]3O[C@@H]3O[C@H](CO)[C@@H](O)[C@H](O)[C@H]3O)C[C@]12C (stereo not given in full)
outcome [2]: inactive
outcome [3]: inactive
outcome [4]: inactive
outcome [5]: inactive
outcome [6]: inactive

[N-]=[N+]=N[C@]1(CO)O[C@@H](n2ccc(=O)[nH]c2=O)[C@@H](O)[C@@H]1O
Potency [1]: inactive

C[C@@]12CC[C@@H]3[C@@](CC[C@H]4[C@@]3(C)CCC[C@@]4(C)C(=O)O)(CC1=O)C2
outcome [2]: inactive
outcome [3]: inactive
outcome [4]: inactive
outcome [5]: inactive
outcome [6]: inactive

CN[C@H](CC(C)C)C(=O)N[C@H]1C(=O)N[C@@H](CC(N)=O)C(=O)N[C@H]2C(=O)N[C@H]3C(=O)N[C@H](C(=O)N[C@H](C(=O)O)c4cc(O)cc(O)c4-c4cc3ccc4O)[C@H](O[C@H]3C[C@](C)(N)[C@@H](O)[C@H](C)O3)c3ccc(c(Cl)c3)Oc3cc2cc(c3O[C@@H]2O[C@H](CO)[C@@H](O)[C@H](O)[C@H]2O[C@H]2C[C@](C)(NCc3ccc(-c4ccc(Cl)cc4)cc3)[C@@H](O)[C@H](C)O2)Oc2ccc(cc2Cl)[C@H]1O
Potency [1]: inactive

OC[C@H]1O[C@@H](OC[C@H]2O[C@@H](OC/C=C/c3ccccc3)[C@H](O)[C@@H](O)[C@@H]2O)[C@@H](O)[C@@H]1O
outcome [2]: inactive
outcome [4]: inactive
outcome [5]: inactive
outcome [6]: inactive

CC1CC[C@]2(C(=O)O)CC[C@]3(C(=O)O)C(=CCC4[C@@]5(C)CC[C@H](OC6OC(C)C(O)C(OC7OC(CO)C(O)C(O)C7O)C6O)C(C)(C)C5CC[C@]43C)C2C1C (stereo not given in full)
outcome [2]: inactive
outcome [3]: inactive
outcome [4]: inactive
outcome [5]: inactive
outcome [6]: inactive

Cc1cc(OCc2nnc(SC3CCCC3)n2-c2cccnc2)ccc1-c1ccc(S(C)(=O)=O)cc1
Potency [1]: 11.2 µM (active)

O=C(N/N=C/c1ccc(O)c(O)c1)c1cc2ccccc2cc1O
Potency [1]: inactive
Potency [7]: 20.5 µM (active)
